The values that follow come from PubChem BioAssay (Tox21).

Structures are written as SMILES. Unmarked numbers belong to inactive results. Inconclusive results are not listed. Activity calls are given as the source filed them. Unless noted, calls follow the shape of the dose curve; as a rule, active = well fitted curve in the direction sought with a large enough effect in the repeat runs; inconclusive = weak or mixed curves; inactive = no such curve, though single readings can be large; an effect the other way counts as inactive or inconclusive.

Assay [1] is described as follows: qHTS assay to identify small molecule agonists of the sonic hedgehog signaling (Shh) pathway - cell viability counter screen (AID 1259366). Also: nearly all actives have a fitted effect of over 50% in size. The method, boiled down: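 In quantitative high-throughput format, 3T3 Gli1-Luc cells were exposed to compounds for 24hr and multiplexed for viability using CellTiter-Fluor, incubated 1hr at 37C before the fluorescence read.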
(In qHTS, concentration-response curves come from the screen itself.)

The nature of assay [2]: qHTS assay to identify small molecule antagonists of the sonic hedgehog signaling (Shh) pathway - cell viability counter screen (AID 1259367). Also: nearly all actives have a fitted effect of over 55% in size. The method, boiled down: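 After a 4 hr settling period, 3T3 Gli1-Luc cells were treated with DMSO-dissolved chemicals and conditioned medium, kept 24 hr at 37C in 5% CO2, and assayed for viability by CellTiter-Fluor fluorescence following 1 hr reagent incubation.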

The nature of assay [3]: qHTS assay to identify small molecule agonists of the sonic hedgehog signaling (Shh) pathway (AID 1259368; calls by dose curve;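 also: NIH/3T3-derived 3T3Gli1-Luc cells carrying a stable Gli1-driven firefly luciferase reporter; series mostly up to about 92 µM; nearly all actives have a fitted effect of over 15% in size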). The procedure, abridged: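 Luminescent signal was taken as a measure of Gli1-controlled luciferase expression in stably transfected NIH/3T3-derived cells that had been treated for 24 hr with compounds delivered in DMSO.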
Assay [4] can be described thus: qHTS assay to identify small molecule antagonists of the sonic hedgehog signaling (Shh) pathway (AID 1259369; calls by dose curve; also: nearly all actives have a fitted effect of over 45% in size). The method, boiled down:
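Screening used 3T3Gli1-Luc cells at 2,000 per well, compounds delivered in DMSO, and conditioned medium as agonist stimulus; plates incubated 24hr at 37 C and 5% CO2 before a 30min luciferase step.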

Assay [5] concerns the target Estrogen receptor beta (Homo sapiens) (UniProt Q92731). Kind of assay: qHTS assay to identify small molecule agonists of the estrogen receptor beta (ER-beta) signaling pathway (AID 1259377; active = well fitted activation curve with a large enough effect in the signal ratio in the repeat runs, not every such curve was filed as active; the % refers to the signal ratio). The procedure, abridged: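 Reporter cells (HEK293T, ER-beta-UAS-bla) receive compounds or DMSO after a 6 hr pre-incubation. They then incubate 16 hr at 37C/5% CO2, and fluorescence from LiveBLAzer B/G substrate is measured after 2 hours at room temperature.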

Assay [6] has the same target. In words: qHTS assay to identify small molecule antagonists of the estrogen receptor beta (ER-beta) signaling pathway (AID 1259378; active = well fitted inhibition curve with a large enough effect in the signal ratio in the repeat runs, not every such curve was filed as active; the % refers to the signal ratio). The procedure, abridged: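 ER-beta-UAS-bla HEK293T (GripTite) cells in 2% charcoal-stripped FBS medium were preincubated 6 hr at 37C, dosed with compound, then stimulated with 1 nM E2 (final) for 16 hr; beta-lactamase reporter read by B/G FRET fluorescence after 2 hr substrate loading.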

Assay [7] in a line: qHTS assay to identify small molecule agonists of the androgen receptor (AR) signaling pathway in the presence of an antagonist - cell viability counter screen (AID 1259379).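 Also: MDA-kb2 human breast cancer cells carrying an MMTV luciferase reporter; series mostly up to about 92 µM; nearly all actives have a fitted effect of over 25% in size.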 The method, boiled down:
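In MDA-kb2 cells (human breast carcinoma, MMTV-luciferase), compounds at 15 concentrations plus 3.0uM nilutamide; 16 hr, 37C, 0% CO2; CellTiter-Fluor fluorescence read for viability.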

Assay [8] is described as follows: qHTS assay to identify small molecule agonists of the estrogen receptor beta (ER-beta) signaling pathway - cell viability counter screen (AID 1259380). Also: nearly all actives have a fitted effect of over 30% in size. The method, boiled down: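 Viability of ER-beta-UAS-bla HEK293T cells was determined by CellTiter-Glo luminescence following 16 hr treatment with test compounds at 37C.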
A short description of assay [9]: qHTS assay to identify small molecule antagonists of the estrogen receptor beta (ER-beta) signaling pathway - cell viability counter screen (AID 1259382). Also: series mostly up to about 92 µM; nearly all actives have a fitted effect of over 55% in size. The procedure, abridged: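 Tox21 10K library tested in qHTS format on ER-beta-bla HEK293T cells stimulated with 1nM E2; 16 hr treatment at 37C. Same-well CellTiter-Glo luminescence served as the cell viability measure.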

In assay [10] the target is Estrogen receptor (Homo sapiens) (UniProt P03372). In words: qHTS assay to identify small molecule agonists of the estrogen receptor alpha (ER-alpha) signaling pathway in the presence of an antagonist (AID 1259383; calls by dose curve; also: top concentration of the series differs between compounds; nearly all actives have a fitted effect of over 15% in size). The procedure, abridged: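 In VM7Luc4E2 cells, 4,000 per well, compounds at 15 concentrations were co-incubated 22hr at 37C with 10.0nM final ICI-182,780. Luminescence from the stably transfected 4×ERE-luciferase reporter was recorded 30min after ONE-Glo addition.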

Assay [11] in a line: qHTS assay to identify small molecule agonists of the estrogen receptor alpha (ER-alpha) signaling pathway in the presence of an antagonist - cell viability counter screen (AID 1259386).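 Also: series mostly up to about 92 µM; cells exposed to compounds for 22 h at 37 °C before the viability read; nearly all actives have a fitted effect of over 30% in size.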 The procedure, abridged:
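Fluorescent CellTiter-Fluor viability signal from VM7Luc4E2 cells, with the reagent added during the final hour of a 22hr compound exposure at 37C in the presence of 10.0nM ICI-182,780.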

The target of assay [12] is Progesterone receptor (Homo sapiens) (UniProt P06401). Kind of assay: qHTS assay to identify small molecule agonists of the progesterone receptor (PR) signaling pathway (AID 1346784; calls by dose curve; also: nearly all actives have a fitted effect of over 30% in size; also: potency is read from the fitted curve at half-maximal effect). The method, boiled down:
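Reporter assay, GripTite PR-UAS-bla HEK 293T cells: 16 hr exposure to DMSO-dissolved compounds at 37C, 5% CO2, in steroid-depleted (2% charcoal-stripped FBS) medium; beta-lactamase measured by FRET fluorescence.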

Assay [13] shares this target. Kind of assay: qHTS assay to identify small molecule antagonists of the progesterone receptor (PR) signaling pathway (AID 1346795; active = well fitted inhibition curve with a large enough effect in the signal ratio in the repeat runs, not every such curve was filed as active; the % refers to the signal ratio). The method, boiled down:
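Stimulus R5020 at 1 nM final; cells HEK293T PR-UAS-bla; medium with 2% charcoal-stripped FBS; compound exposure 16 hr at 37C, 5% CO2; detection by FRET beta-lactamase substrate, 2 hr, room temperature.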

Assay [14] can be described thus: qHTS assay to identify small molecule antagonists of the progesterone receptor (PR) signaling pathway - cell viability counter screen (AID 1346798). Also: series mostly up to about 92 µM; nearly all actives have a fitted effect of over 50% in size. The procedure, abridged: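 In the same plates used for the beta-lactamase readout, cell viability of compound- and R5020-treated PR-UAS-bla HEK293T cells (16 hr, 37C) was assessed by CellTiter-Glo luminescence.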
The nature of assay [15]: qHTS assay to identify small molecule antagonists of the TGF-beta/Smad signaling pathway - cell viability counter screen (AID 1346824). Also: nearly all actives have a fitted effect of over 50% in size. The method, boiled down: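 SBE-bla HEK 293T cells were plated overnight at 37 C, then given compounds in DMSO plus TGF-beta1 (added as 0.25 ng/mL solution) for 5 hr. After the bla read, CellTiter-Glo was added to the same wells and luminescence read after 30 min at room temperature.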

A short description of assay [16]: qHTS assay to identify small molecule agonists of the TGF-beta/Smad signaling pathway - cell viability counter screen (AID 1346829). Also: top concentration of the series differs between compounds; nearly all actives have a fitted effect of over 45% in size. The procedure, abridged:
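Same-well cytotoxicity: CellTiter-Glo added after the 2 hr room-temperature beta-lactamase substrate step, luminescence measured 30 min later; cells had 5 hr of compound at 37 C.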

The target in assay [17] is Thyrotropin receptor (Homo sapiens) (UniProt P16473). In words: qHTS assay to identify small molecule antagonists of the thyroid stimulating hormone receptor (TSHR) signaling pathway (AID 1259385; calls by dose curve; also: nearly all actives have a fitted effect of over 20% in size). The procedure, abridged: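 TSHR-HEK293 cells were plated and held 18 h at 37C/5% CO2, then given compound plus Ro20-1724 and stimulated with TSH at 1.5 ng/mL final. After 30 min at room temperature, cAMP was detected with cAMP-d2/anti-cAMP-cryptate (1 h) by fluorescence.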

A short description of assay [18]: qHTS assay to identify small molecule agonists of the progesterone receptor (PR) signaling pathway - cell viability counter screen (AID 1346799; calls by dose curve; also: nearly all actives have a fitted effect of over 45% in size). The procedure, abridged:
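Multiplexed viability read: CellTiter-Glo luminescence, 30 min RT, following LiveBLAzer FRET measurement on PR-UAS-bla HEK293T cells exposed to compounds 16 hr.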

Assay [19] is described as follows: qHTS assay to identify small molecule agonists or antagonists of the thyroid stimulating hormone receptor (TSHR) signaling pathway - wild type cell line counter screen (AID 1259384; calls by dose curve). The method, boiled down: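 Wild-type HEK293 cells were plated 18 h at 37 C/5% CO2, pin-dosed with compound plus Ro20-1724 medium, held 30 min at room temperature, then given cAMP-d2 and anti-cAMP-cryptate; fluorescence was read after 1 h. Fifteen concentrations, triplicate.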

Estrogen receptor (Homo sapiens), sequence (P03372 whole entry, looked up): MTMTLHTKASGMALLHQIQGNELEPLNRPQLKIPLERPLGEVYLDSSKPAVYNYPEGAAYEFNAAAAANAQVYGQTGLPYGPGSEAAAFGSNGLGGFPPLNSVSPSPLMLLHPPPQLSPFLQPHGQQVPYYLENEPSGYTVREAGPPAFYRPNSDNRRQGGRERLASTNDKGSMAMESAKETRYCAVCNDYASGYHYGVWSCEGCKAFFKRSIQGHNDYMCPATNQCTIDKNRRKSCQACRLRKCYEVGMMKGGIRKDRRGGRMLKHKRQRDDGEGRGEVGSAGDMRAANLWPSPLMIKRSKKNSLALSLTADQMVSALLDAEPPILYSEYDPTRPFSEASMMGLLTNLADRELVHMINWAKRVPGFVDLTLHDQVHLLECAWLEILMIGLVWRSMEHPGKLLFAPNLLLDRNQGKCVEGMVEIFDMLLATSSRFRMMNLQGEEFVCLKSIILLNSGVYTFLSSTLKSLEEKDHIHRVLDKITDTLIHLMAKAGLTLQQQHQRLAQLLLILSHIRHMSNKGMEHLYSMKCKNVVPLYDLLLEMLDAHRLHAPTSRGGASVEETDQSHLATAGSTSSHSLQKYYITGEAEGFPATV
Thyrotropin receptor (Homo sapiens), sequence (P16473 whole entry, looked up): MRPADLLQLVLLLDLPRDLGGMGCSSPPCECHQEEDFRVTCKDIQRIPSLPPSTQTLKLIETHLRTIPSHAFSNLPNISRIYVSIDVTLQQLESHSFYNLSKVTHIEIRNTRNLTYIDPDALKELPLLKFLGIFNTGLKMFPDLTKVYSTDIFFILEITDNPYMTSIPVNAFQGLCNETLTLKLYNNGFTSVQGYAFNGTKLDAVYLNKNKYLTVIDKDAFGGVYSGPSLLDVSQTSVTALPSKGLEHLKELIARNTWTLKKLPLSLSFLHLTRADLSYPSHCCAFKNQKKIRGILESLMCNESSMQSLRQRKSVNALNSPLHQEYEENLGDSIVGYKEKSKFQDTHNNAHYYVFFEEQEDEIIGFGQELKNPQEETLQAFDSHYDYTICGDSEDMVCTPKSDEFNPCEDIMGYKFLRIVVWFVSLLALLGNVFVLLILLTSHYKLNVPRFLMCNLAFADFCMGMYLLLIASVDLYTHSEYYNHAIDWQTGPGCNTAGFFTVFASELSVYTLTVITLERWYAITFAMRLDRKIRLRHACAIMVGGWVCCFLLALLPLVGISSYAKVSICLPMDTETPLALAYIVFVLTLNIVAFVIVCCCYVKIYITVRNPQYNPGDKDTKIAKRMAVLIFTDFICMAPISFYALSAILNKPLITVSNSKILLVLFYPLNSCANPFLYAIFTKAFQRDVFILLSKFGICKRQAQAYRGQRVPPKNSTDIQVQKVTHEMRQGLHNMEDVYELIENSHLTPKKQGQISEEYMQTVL
Progesterone receptor (Homo sapiens), sequence (P06401 whole entry, looked up): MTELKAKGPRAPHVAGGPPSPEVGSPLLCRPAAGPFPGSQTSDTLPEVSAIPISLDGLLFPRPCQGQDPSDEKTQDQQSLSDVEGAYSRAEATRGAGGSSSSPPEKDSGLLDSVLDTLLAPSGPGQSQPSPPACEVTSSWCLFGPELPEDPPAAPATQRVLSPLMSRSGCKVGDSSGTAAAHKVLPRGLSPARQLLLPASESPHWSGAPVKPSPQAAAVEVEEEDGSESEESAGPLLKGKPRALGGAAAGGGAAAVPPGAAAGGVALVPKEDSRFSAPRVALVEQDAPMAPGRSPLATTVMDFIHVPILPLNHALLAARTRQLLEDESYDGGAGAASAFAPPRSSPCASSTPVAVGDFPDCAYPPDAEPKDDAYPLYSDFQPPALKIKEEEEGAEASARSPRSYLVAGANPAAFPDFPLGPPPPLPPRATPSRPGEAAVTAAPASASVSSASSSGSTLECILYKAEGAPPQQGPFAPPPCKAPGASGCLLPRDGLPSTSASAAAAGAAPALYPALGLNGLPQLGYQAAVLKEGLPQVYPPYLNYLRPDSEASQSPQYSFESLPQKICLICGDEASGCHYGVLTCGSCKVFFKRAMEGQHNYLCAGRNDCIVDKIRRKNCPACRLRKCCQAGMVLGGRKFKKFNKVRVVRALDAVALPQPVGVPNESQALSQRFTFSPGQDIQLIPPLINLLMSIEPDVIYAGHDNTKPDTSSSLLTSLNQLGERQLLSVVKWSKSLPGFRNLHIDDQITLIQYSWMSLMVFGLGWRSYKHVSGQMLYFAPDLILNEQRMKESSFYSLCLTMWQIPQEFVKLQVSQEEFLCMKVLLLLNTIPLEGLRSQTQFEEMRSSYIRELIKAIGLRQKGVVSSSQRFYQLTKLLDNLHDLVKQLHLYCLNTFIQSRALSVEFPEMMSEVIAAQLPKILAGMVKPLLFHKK
Estrogen receptor beta (Homo sapiens), sequence (Q92731 whole entry, looked up): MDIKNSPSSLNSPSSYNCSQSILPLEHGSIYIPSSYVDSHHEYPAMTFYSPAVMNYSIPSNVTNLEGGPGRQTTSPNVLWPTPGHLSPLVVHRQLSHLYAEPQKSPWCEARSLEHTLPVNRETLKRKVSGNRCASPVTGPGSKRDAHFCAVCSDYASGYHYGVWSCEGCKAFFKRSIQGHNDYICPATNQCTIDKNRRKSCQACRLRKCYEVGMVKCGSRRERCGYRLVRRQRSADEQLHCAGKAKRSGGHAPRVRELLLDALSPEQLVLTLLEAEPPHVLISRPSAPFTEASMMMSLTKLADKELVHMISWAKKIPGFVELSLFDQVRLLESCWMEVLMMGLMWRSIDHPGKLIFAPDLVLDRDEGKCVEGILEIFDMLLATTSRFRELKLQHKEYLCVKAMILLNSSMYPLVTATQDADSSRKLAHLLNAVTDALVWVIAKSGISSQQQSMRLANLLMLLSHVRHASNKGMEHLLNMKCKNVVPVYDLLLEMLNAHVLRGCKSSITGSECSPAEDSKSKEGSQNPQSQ

Take `CN1C(CCl)Nc2cc(Cl)c(S(N)(=O)=O)cc2S1(=O)=O` (centres undefined): the molecule was called inactive in assay [1], in assay [2], in assay [3], in assay [6], in [7] and in assay [9]. Besides, the result in assay [11], in assay [14], in assay [15] and in [16] was inactive. In addition, the Potency result in [4], in assay [5], in assay [8], in assay [10], in assay [12] and in assay [13] was “inactive” in each case.
For the molecule `CC(CC(=O)Cl)CC(C)(C)C` (centres undefined), the outcome in assay [1], in assay [2], in assay [3], in assay [6], in assay [7] and in [17] was inactive. The result in assay [11], in [15] and in assay [16] was inactive. In addition, the Potency result in assay [4], in assay [5], in assay [8], in assay [10] and in assay [13] was “inactive” throughout. Moreover, in assay [12], the Potency is 12.3 µM (active).
Consider `C=CCCCCCCCCOC(C)=O`, for which the result in [1], in assay [2], in assay [3], in [6], in assay [7] and in assay [9] was inactive. Besides, the outcome in assay [11], in [14] and in [16] was inactive. In addition, the Potency result in [4], in assay [5], in [8], in [10] and in assay [13] was “inactive” throughout.
As for `COC(=O)c1ccccc1Cl`, the call in assay [1], in [2], in assay [3], in assay [6], in [7] and in assay [9] was inactive. Also, the result in assay [11], in [14] and in assay [16] was inactive. Also, the Potency result in [4], in [5], in [8] and in assay [13] was “inactive” in each case.
As to `CCCCCCCCCCCBr`, the outcome in [1], in assay [2], in assay [3], in assay [6], in assay [7] and in [9] was inactive. In addition, the outcome in assay [11], in assay [14], in assay [15] and in [16] was inactive. Further, the Potency result in assay [4], in assay [5], in assay [8], in assay [10], in [12] and in assay [13] was “inactive” each time. Besides, in [18], the Potency result is “inactive”.
Regarding `CC1(C)CC(N)CC(C)(C)N1`, the molecule was called inactive in assay [1], in [2], in [3], in [6], in assay [7] and in assay [9]. Moreover, the outcome in [19], in assay [17], in assay [14], in [15] and in assay [16] was inactive. In addition, the Potency entry in assay [4], in [5], in [8], in assay [12], in assay [13] and in assay [18] was “inactive” throughout.
As to `CCc1ccc(CC)cc1`, the result in assay [1], in [2], in [3], in assay [6], in [7] and in assay [9] was inactive. Besides, the molecule was called inactive in [17], in [11], in assay [14], in assay [15] and in assay [16]. In addition, the Potency entry in [4], in assay [5], in assay [8], in assay [10], in [12] and in assay [18] was “inactive” each time.
